BoNT-F LC inh: BoNT F light chain protease inhibition. inhibition, % at 10 µM. Multiplex microsphere protease cleavage assay, flow cytometry. AID 588497. 360,000 compounds, 0.22% hits; in the data active = inhibition above about 35%, passing the limit was not always enough; inconclusive = no clear call, values can overlap the other calls; also: plate controls were buffer without enzyme for full effect and enzyme alone for no effect
Autofluor counter: flagged as autofluorescent in microsphere protease counterscreen; compound autofluorescence counterscreen, microsphere flow cytometry; stronger effect = higher value; fluorescence intensity (concentration not given with the values); 360,000 compounds, 3.1% hits; in the data active = fluorescence intensity above about 16000; inconclusive = no clear call, values can overlap the other calls
Anthrax LF prot: anthrax lethal factor protease inhibition; P15917; multiplex microsphere protease cleavage assay, LF; inhibition, % at 10 µM; 360,000 compounds, 0.12% hits; AID 588501; also: plate controls were buffer without enzyme for full effect and enzyme alone for no effect
Target sequence (P15917 whole entry, looked up): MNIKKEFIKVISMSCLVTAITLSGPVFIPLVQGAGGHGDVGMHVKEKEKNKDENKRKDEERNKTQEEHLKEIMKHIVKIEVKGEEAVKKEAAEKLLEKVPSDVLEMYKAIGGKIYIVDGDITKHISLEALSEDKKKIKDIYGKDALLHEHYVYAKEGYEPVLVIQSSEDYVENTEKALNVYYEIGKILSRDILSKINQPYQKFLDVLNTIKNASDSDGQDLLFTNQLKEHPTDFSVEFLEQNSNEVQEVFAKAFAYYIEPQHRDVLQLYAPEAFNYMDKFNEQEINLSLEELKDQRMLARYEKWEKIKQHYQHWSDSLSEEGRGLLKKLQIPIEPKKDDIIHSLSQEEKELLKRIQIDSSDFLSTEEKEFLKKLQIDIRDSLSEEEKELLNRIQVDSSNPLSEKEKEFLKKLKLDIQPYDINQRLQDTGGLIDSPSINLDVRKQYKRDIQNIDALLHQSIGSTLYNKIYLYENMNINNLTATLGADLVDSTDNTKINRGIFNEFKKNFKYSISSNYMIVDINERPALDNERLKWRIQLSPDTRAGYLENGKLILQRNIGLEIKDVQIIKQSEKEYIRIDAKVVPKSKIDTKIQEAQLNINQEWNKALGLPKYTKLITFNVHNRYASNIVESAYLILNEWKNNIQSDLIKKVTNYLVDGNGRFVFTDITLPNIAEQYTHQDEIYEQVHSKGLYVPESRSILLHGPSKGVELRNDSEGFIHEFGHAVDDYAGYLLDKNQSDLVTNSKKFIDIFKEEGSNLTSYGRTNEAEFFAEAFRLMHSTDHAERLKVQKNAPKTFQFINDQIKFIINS
BoNT A protease: blocks Botulinum neurotoxin A light chain protease. 360,000 compounds, 0.17% hits. inhibition, % at 10 µM. multiplex microsphere protease substrate cleavage, flow cytometry; also: plate controls were buffer without enzyme for full effect and enzyme alone for no effect
* marks the source's active call; other numbers are inactive results; u = inconclusive. Only some compounds are listed: those with a hit (about 3.5% of all), similar ones and a draw of the others. Rule as the data show it, unless noted: active = inhibition above about 30%; inconclusive = no clear call, values can overlap the other calls; inactive = below that.

SMILES	BoNT-F LC inh	Autofluor counter	Anthrax LF prot	BoNT A protease
COc1ccc(C(C(=O)NC2CCCC2)N(C(=O)c2snc(-c3ccc(F)cc3)c2N)c2ccc(OC)cc2)cc1 (stereo unspecified)	0	21490*	0	-1
CC1=C(C(=O)N(C)C)CC(CC(=O)NCCCN(C)C)C(=O)N1CCCN1CCCC1=O (stereo unspecified)	3	5504	-1	1
O=C(O)Cn1nnnc1SCC(=O)Nc1ccccc1F	3	4688	2	0
CCOC(=O)c1cc(NC(=O)C2CCCO2)cc(C(=O)OCC)c1 (stereo unspecified)	8	16398*	-8	8
Cc1ccccc1-c1cc(C(=O)Nc2sc(C(=O)OC(C)C)c(C)c2C#N)c2ccccc2n1	1	16235*	-4	2
CC(C)(C)n1nnnc1C(c1ccccc1)N1CCN(CCN2CCOCC2)CC1 (stereo unspecified)	0	5394	-9	0
COc1ccc(NC(=O)C2CC(=O)OC2c2ccccc2)cc1 (stereo unspecified)	30	2428	0	5
O=Cc1ccc(Sc2nnc(-c3ccccc3)o2)c([N+](=O)[O-])c1	4	19318*	-7	u
O=C1c2cccc3c(O)ccc(c23)C(=O)N1Cc1ccccc1	111*	7829	51*	1
COc1ccc(CNC(=O)CN(Cc2ccccc2)C(=O)c2csnn2)cc1	18	3957	0	1
O=C(Nc1ccccc1)c1ccc(OC(=O)c2cc3ccccc3o2)cc1	4	21900*	2	2
Cc1cc(NC(=O)Cc2ccccc2)c2ccccc2n1	-4	4658	2	0
Cc1cc(C(=O)N/N=C/C(Cl)=C/c2ccccc2)c(C)o1	23	3797	u	0
C=CCn1c(N)c(-c2nc3ccccc3n2C)sc1=S	1	22610*	14	11
COc1cccc(CNC(=O)CCn2c(=O)oc3ccccc32)c1	-4	25239*	-3	-3
COc1ccc(NC(=O)c2cc(C3CCCCN3C(=O)c3ccc(NC(C)=O)cc3)on2)c(C)c1 (stereo unspecified)	-11	3721	2	-1
CCCCSc1nc2sc3c(c2c(=O)n1-c1ccccc1)CCN(C)C3	21	4210	14	52*
COC(=O)c1ccc(/C=N\N2CCN(Cc3ccc(C)cc3)CC2)cc1	-3	16594*	-8	u
Cc1csc(SCC(=O)Nc2ccc(Cl)cn2)n1	-4	4502	1	0
CCOC(=O)c1ccc(NC(=O)NC(C)C2CCCO2)cc1 (stereo unspecified)	4	21999*	-1	3
COC(=O)n1c(=O)oc2cc(S(=O)(=O)N3CCOCC3)ccc21	12	20705*	-8	4
Cc1ccc(NC(=O)CN2C(=O)NC3(CCc4ccccc43)C2=O)cc1 (stereo unspecified)	-2	3357	-5	1
COc1ccc(C(=O)NNC(=O)CSc2nnc(COc3ccc4ccccc4c3)n2C)cc1	2	15630	-1	2
O=C(OCc1ccccc1)N1CCC2CC1c1c2cccc1N1CCOCC1 (stereo unspecified)	-8	4406	-10	-1
CCOCCCNC(=O)C1c2ccccc2C(=O)N2CCc3ccccc3C12 (stereo unspecified)	0	16166*	-2	1
SMILES	BoNT-F LC inh	Autofluor counter	Anthrax LF prot	BoNT A protease
O=C(O)CCCCCNC(=O)CCn1nnc2ccccc2c1=O	6	21187*	-2	u
c1ccc(-c2nnc(CN3CCC4(CC3)OCCO4)o2)cc1	0	5624	-6	0
COCCNc1c2c(nc3c(-c4ccccc4)c(C)nn13)CCCC2	-2	23437*	-2	-2
Cc1ccc(NC(=S)NC(=O)CC2CC(C)(C)OC2=O)cc1 (stereo unspecified)	-2	2454	-1	0
O=C(NCCN1CCC(n2c(=O)[nH]c3ccccc32)CC1)c1cccc(Cl)c1	0	4474	-5	0
Cc1c(NC(=O)CC(=O)Nc2c(C)n(C)n(-c3ccccc3)c2=O)c(=O)n(-c2ccccc2)n1C	0	7785	1	1
Cc1ccccc1S(=O)(=O)NC(=O)C1(C)CCN1C(=O)CC(c1ccccc1)c1ccccc1 (stereo unspecified)	4	3817	-2	0
O=C1CSC(c2cn(-c3ccccc3)nc2-c2cc3ccccc3oc2=O)N1Cc1ccco1 (stereo unspecified)	-5	23471*	-1	u
CCCCC(=O)Nc1cnc(NC(=O)c2cccs2)cc1C	31	3547	-8	3
CCOC(=O)c1cnc(-n2nc(C)cc2C)nc1N(CC)CC	2	18780*	-12	u
OCCCNc1ncnc2sc3c(c12)CCN(Cc1ccccc1)C3	u	7833	-24	35*
COc1cccc(COC(=O)CSCC(=O)Nc2ccc(C)cc2)c1OC	-6	3009	5	-1
CC(C)Cc1nc2oc3c(N4CCN(CCO)CC4)ncnc3c2c2c1CCCC2	-5	10925	-2	0
COc1cc2cc(CN(Cc3ccc4c(c3)OCO4)C(=O)c3ccco3)c(=O)[nH]c2cc1OC	-8	16500*	-4	-2
COc1ccc(N=c2oc3cc(O)ccc3cc2C(=O)NCC2CCCO2)cc1 (stereo unspecified)	2	21984*	1	u
Cc1ccc(S(=O)(=O)N(C)C[C@@H]2Oc3ccc(NC(=O)Cn4cnnn4)cc3C(=O)N([C@@H](C)CO)C[C@H]2C)cc1	-8	5337	0	0
Cc1ccc(NS(=O)(=O)c2cccc(C(=O)NCC(c3cccs3)N(C)C)c2)cc1 (stereo unspecified)	-4	4015	-1	-1
COc1ccc(N2CCN(C(=O)C3CCC(Cn4c(=S)[nH]c5ccccc5c4=O)CC3)CC2)cc1 (stereo unspecified)	-9	17035*	-8	-2
N=C1CCCC1C(=S)SCCC(N)=O (stereo unspecified)	-2	3757	-8	0
c1ccc(-c2nc(-c3ccco3)cs2)nc1	1	22107*	1	1
CCc1nc2c(OCC=C(C)C)cccn2c1N(C)C(=O)c1ccc(OC)cc1	-1	3425	-2	0
O=C(NCCNC(=O)c1ccccc1)c1ccccc1	3	4755	1	1
CCc1ccc(N2C(=O)/C(=C/c3cccs3)N(CC(=O)OC)C2=S)cc1	3	23041*	-1	u
CC1(Oc2cccc(C#N)c2)CCN(Cc2ccccc2OC(F)F)C1 (stereo unspecified)	-3	4131	-7	0
O=C(Oc1ccc2c(c1)OCO2)c1ccc(Br)c(S(=O)(=O)N2CCOCC2)c1	-2	23166*	-2	u
SMILES	BoNT-F LC inh	Autofluor counter	Anthrax LF prot	BoNT A protease
CCCCCCCCN1C(=O)C(O)=C(C(C)=O)C1c1ccccn1 (stereo unspecified)	-45	31940*	-5	-26
O=C1CN(C(=O)c2ccccc2Cl)c2ccccc2N1	44*	2983	3	2
COc1c(/C=N/Nc2nc(N3CCCCC3)nc(N3CCCCC3)n2)cccc1[N+](=O)[O-]	-12	11568	4	-2
CCOc1cccc2sc(=NC(=O)c3ccc(S(=O)(=O)N4CCOCC4)cc3)n(C)c12	3	22851*	0	3
Cc1ccc(NC(=O)CCS(=O)(=O)c2ccc3nc(C)sc3c2)c(C)c1	-6	5846	-6	0
CCOCCCNC(=O)Cn1nc(-c2ccccc2)ccc1=O	-4	5565	-6	-1
CCC(CC)C(=O)c1c[nH]c(C(=O)NCCCN2CCOCC2)c1	-2	23037*	-2	u
O=C1CSC(c2cn(-c3ccccc3)nc2-c2cc3ccccc3o2)N1Cc1ccccc1 (stereo unspecified)	-20	3139	0	0
COC(=O)c1ccc(NC(=S)N2CCN(Cc3cccc(C)c3)CC2)cc1	5	21917*	4	3

Source: PubChem BioAssay (NMMLSC)
